# Results filed as inconclusive are left out. Unmarked numbers belong to inactive results. Activity calls are given as the source filed them. Calls follow the shape of the dose curve; as a rule, active = well fitted inhibition curve with a large enough effect; inconclusive = small, poorly fitted or top-dose-only effect; inactive = no such curve, though single readings can be large or run the other way.
# Assay: BET inhibitor-based combinations targeting novel dependencies in MECOM-rearranged (r) AML: HNT-34 cell line (AID 2202234); also: nearly all actives have a fitted effect of over 35% in size;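 as to viability (% of control): plate controls were vehicle wells for no effect and cell-free wells for full effect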
# Details: HNT-34 AML viability, CellTiter-Glo luminescence, 48 h; series mostly up to 46 µM; viability (% of control): at the top concentration
# Method in brief: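 Normalized to DMSO and empty-well controls, the luminescence data from CellTiter-Glo after 48 hr drug exposure were fitted across 11 concentrations. Reported metrics are area under the dose-response curve and its Z-transformed form.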
# Potency is read from the fitted curve at half-maximal effect.
SMILES,Potency,viability (% of control)
O=C1c2ccccc2-[n+]2ccc3c([nH]c4ccccc43)c21,1860 nM (active),–
O=C(O)CCC1CCC(c2cc(F)ccc2F)(S(=O)(=O)c2ccc(Cl)cc2)CC1 (stereo not drawn),–,55.4%
CCOCC(O)COc1ccc(NC(=O)CC[S+](C)C)cc1 (stereo not drawn),–,85.3%
C[C@H](NC(=O)c1sccc1OCc1ccc(Cl)cc1)c1ccccc1,–,89%
CC(C)C[C@@H](N)[C@H](O)C(=O)N[C@H](C(=O)N[C@H](C(=O)N[C@@H](CC(=O)O)C(=O)O)C(C)C)C(C)C,–,101%
Nc1nc2[nH]cc(CCc3ccc(C(=O)N[C@@H](CCC(=O)O)C(=O)O)cc3)c2c(=O)[nH]1,–,108%
CCC(=O)O[C@]1(C(=O)SCF)[C@H](C)C[C@H]2[C@@H]3C[C@H](F)C4=CC(=O)C=C[C@]4(C)[C@@]3(F)[C@@H](O)C[C@@]21C,–,90.5%
C[C@H](NC(=O)[C@@H](O)c1cc(F)cc(F)c1)C(=O)N[C@@H]1C(=O)N(C)c2ccccc2-c2ccccc21,–,80.2%
CO[C@@H]1[C@@H](OC(N)=O)[C@@H](O)[C@H](Oc2ccc3c(O)c(NC(=O)c4ccc(O)c(CC=C(C)C)c4)c(=O)oc3c2C)OC1(C)C,–,109%
Cc1[nH]nc2ccc(-c3cncc(OC[C@@H](N)Cc4ccccc4)c3)cc12,662 nM (active),–
NC1=N[C@H]2[C@H](CS[C@H]2CCCCC(=O)O)N1,–,91.9% [at 15.6 µM]
Cc1ccsc1C(=CCCN1CCC[C@@H](C(=O)O)C1)c1sccc1C,–,94.5%
Clc1ccc(C(Cn2ccnc2)OCc2ccc(Sc3ccccc3)cc2)c(Cl)c1 (stereo not drawn),20900 nM (active),–

# Reference: PubChem BioAssay (NCATS)
